Unmarked numbers belong to inactive results. Results filed as inconclusive are left out. A call without a number means that no potency is given here. Calls of active or inactive are those of the source. The call rests on the fitted dose curve; in most records, active means well fitted curve in the direction sought with a large enough effect; inconclusive means small, poorly fitted or top-dose-only effect, or another doubt; inactive means no such curve, though single readings can be large; an effect the other way counts as inactive or inconclusive.
Tests used:
[1] = qHTS for compounds that reverse cellular toxicity of Amyloid beta (A-beta) peptide in yeast: LOPAC Validation Assay (AID 720559)
How it was run: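 Here, A-beta-toxic yeast grow with test compounds at 30 C for 48 hr before optical density at 600 nm is recorded; data are normalized against DMSO and the FeCl3-clioquinol control.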

[2] = qHTS for Activators of Parkin Expression: LOPAC Validation Assay (NLuc Reporter) (AID 720572)
How it was run: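 Parkin promoter-driven FLuc/NLuc neuronal reporter cells; 24 h plating, 7-pt dose response, 24 h at 37 C/5% CO2; FLuc then NanoLuc reagent, 10 min each, luminescence; DMSO/positive control normalized.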

[3] = target: T1, Hexokinase-4 (Homo sapiens) + Glucokinase regulatory protein (Homo sapiens) (UniProt P35557+Q14397); experiment: qHTS assay for inhibitors of recombinant human GCK-GKRP interaction: Diaphorase-coupled assay (AID 743205)
T1 sequence (P35557 whole entry, looked up): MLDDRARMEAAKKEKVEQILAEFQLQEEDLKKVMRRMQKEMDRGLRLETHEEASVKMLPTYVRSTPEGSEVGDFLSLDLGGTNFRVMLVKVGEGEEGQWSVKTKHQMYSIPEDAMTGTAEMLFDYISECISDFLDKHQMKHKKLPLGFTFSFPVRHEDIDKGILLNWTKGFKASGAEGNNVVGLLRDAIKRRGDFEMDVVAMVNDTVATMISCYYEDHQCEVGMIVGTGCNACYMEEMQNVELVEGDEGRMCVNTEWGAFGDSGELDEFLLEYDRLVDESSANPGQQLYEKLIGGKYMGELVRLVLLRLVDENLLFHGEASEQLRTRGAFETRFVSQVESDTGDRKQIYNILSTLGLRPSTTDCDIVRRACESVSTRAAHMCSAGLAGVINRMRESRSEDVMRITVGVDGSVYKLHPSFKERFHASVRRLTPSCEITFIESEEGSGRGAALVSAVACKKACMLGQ
T1 sequence (Q14397 whole entry, looked up): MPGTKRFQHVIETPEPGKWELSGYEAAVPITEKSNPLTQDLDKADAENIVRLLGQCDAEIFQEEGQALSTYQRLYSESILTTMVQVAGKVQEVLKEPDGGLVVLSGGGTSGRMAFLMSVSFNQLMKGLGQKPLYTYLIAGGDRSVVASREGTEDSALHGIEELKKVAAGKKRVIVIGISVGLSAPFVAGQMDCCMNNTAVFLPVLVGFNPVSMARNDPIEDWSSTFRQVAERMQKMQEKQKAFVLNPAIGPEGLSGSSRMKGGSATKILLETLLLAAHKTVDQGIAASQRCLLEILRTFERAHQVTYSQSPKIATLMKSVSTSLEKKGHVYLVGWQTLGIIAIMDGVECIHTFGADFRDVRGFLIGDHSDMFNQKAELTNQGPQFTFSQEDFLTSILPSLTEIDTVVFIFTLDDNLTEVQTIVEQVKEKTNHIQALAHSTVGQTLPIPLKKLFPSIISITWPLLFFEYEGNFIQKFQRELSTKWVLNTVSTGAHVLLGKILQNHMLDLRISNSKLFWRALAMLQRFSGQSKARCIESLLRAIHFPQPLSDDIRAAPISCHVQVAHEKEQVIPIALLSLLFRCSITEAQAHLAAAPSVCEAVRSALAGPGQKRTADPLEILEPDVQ
How it was run: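 Signal derives from resorufin generated by diaphorase, linked to GCK turnover of glucose (5 mM) and ATP (0.4 mM). Enzyme complex was added after a 20-minute compound preincubation and monitored for 30 minutes.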

[4] = target: T1, Hexokinase-4 (Homo sapiens) + Glucokinase regulatory protein (Homo sapiens); experiment: qHTS assay for inhibitors of recombinant human GCK-GKRP interaction: ADP-Glo assay (AID 743206)
How it was run: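 GST-GCK and FLAG-GKRP (15 nM each in the dispensed mix, with 2 uM S6P) react with 0.4 mM ATP and 5 mM glucose (final) in Hepes pH 7.6 for 60 min at room temperature. ADP is measured by ADP-Glo luminescence.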

[5] = target: T1, Hexokinase-4 (Homo sapiens) + Glucokinase regulatory protein (Homo sapiens); experiment: qHTS assay for inhibitors of recombinant human GCK-GKRP interaction: HTRF assay (AID 743207)
How it was run: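 Titration screening format: recombinant GST-GCK and FLAG-GKRP at 5 nM, S6P at 2 uM, labelled anti-tag antibodies, 60 min at RT, dual-wavelength HTRF readout.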

[6] = qHTS Assay for Identifying Gametocytocidal Compounds (AID 743244);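 further: actives lower the fluorescent signal which means gametocytes are killed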; details: P. falciparum 3D7 stage III-V gametocytes, alamarBlue, 72 h; max response: hits give low values
How it was run: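 P. falciparum 3D7 stage III–V gametocytes (20,000 cells/well) were exposed to compounds for 72 h at 37 °C, 5% CO2. AlamarBlue was then added for 24 h; decreased resorufin fluorescence (Ex 525/Em 598 nm) indicated loss of viability.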

[7] = NS1 protein of Zika virus - qHTS assay to identify small molecule inhibitors in human HEK 293 cells (AID 1347053); further: series mostly up to about 46 µM; nearly all actives have a fitted effect of over 55% in size
How it was run: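 Following 20 h seeding, HEK 293 cells took compound, then 1 h later ZIKV MR766 (MOI = 0.5). Incubation ran 24 h at 37 C before TR-FRET detection of NS1; a drop in signal indicates inhibition.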

[8] = target: Tyrosine-protein phosphatase non-receptor type substrate 1 (Homo sapiens) + Leukocyte surface antigen CD47 (Homo sapiens) (UniProt P78324+Q08722); experiment: CD47-SIRPalpha protein protein interaction - Alpha assay qHTS validation (AID 1347059);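 further: bead proximity luminescence from CD47 binding SIRPalpha after compound preincubation with SIRPalpha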
Sequence of Tyrosine-protein phosphatase non-receptor type substrate 1 (Homo sapiens) + Leukocyte surface antigen CD47 (Homo sapiens) (P78324 whole entry, looked up): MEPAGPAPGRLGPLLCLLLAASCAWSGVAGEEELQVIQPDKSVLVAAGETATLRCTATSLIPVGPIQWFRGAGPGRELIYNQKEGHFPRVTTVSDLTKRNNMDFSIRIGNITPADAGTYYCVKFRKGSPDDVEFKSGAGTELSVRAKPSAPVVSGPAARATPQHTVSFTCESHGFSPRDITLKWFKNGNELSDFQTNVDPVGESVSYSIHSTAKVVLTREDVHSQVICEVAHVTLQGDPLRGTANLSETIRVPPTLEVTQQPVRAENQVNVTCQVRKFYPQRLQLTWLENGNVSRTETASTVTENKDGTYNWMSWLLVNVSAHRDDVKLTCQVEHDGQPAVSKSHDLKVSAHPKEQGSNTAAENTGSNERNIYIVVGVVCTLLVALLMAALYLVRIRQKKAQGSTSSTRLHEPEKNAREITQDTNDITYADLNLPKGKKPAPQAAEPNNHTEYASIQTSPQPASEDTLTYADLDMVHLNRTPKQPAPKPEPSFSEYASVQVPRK
Sequence of Tyrosine-protein phosphatase non-receptor type substrate 1 (Homo sapiens) + Leukocyte surface antigen CD47 (Homo sapiens) (Q08722 whole entry, looked up): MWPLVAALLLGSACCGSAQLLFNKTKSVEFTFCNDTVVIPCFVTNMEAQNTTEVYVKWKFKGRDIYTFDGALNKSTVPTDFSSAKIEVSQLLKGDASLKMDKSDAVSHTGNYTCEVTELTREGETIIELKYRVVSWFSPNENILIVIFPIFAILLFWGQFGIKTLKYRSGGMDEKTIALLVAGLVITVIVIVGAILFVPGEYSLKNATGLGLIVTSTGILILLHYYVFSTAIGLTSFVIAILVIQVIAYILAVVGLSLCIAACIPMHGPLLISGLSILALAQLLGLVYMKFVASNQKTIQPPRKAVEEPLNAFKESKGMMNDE
How it was run: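 Binding is measured by AlphaScreen proximity: Ni-NTA acceptor beads capture His-CD47, streptavidin donor beads capture biotin-SIRPalpha. Each of three additions (SIRPalpha with compound, CD47, beads) incubates 30 min at room temperature protected from light.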

[9] = target: Parathyroid hormone/parathyroid hormone-related peptide receptor (Homo sapiens) (UniProt Q03431); experiment: qHTS for PTHR1 Agonists: Optimization Screen against the NCGC LOPAC library (AID 1347079);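 further: GloSensor cAMP luminescence in HEK-293 GP2 cells expressing human PTHR1 with IBMX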
How it was run: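 Compounds were tested across a qHTS titration. PTHR1-expressing GP2 cells report cAMP rises via GloSensor luminescence after 1 hr compound exposure at 37C with IBMX present.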

[10] = target: N-terminal Xaa-Pro-Lys N-methyltransferase 1 (Homo sapiens) (UniProt Q9BV86); experiment: qHTS Assay for Inhibitors of N-terminal methyltransferase 1 (NTMT1): LOPAC validation of the NTMT1 SAHH-coupled ThioGlo3 Assay (AID 1347143);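 further: SAH from peptide methylation measured as thiol fluorescence via SAHH coupling and ThioGlo3; potency means the concentration at half of the fitted maximal effect; nearly all actives have a fitted effect of over 70% in size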
Sequence of N-terminal Xaa-Pro-Lys N-methyltransferase 1 (Homo sapiens) (Q9BV86 whole entry, looked up): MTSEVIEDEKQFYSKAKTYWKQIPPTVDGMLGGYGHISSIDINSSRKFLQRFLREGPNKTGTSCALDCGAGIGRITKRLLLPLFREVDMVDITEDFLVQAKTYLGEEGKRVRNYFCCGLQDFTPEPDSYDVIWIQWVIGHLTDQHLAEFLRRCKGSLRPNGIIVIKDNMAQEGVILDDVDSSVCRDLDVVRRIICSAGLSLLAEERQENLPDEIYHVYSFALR
How it was run: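 Inhibition of NTMT1 methylation of peptide SPKRIA is followed by converting SAH with SAHH and labelling the released thiol with ThioGlo3. Plates are read at 340/450nm before and 30 min after reagent addition, both at room temperature.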

[11] = tested on: Zika virus NS2B-NS3 protease (unlinked); experiment: Optimization of GU AMC qHTS for Zika virus inhibitors: Unlinked NS2B-NS3 protease assay (AID 1347151); further: potency means the concentration at half of the fitted maximal effect; nearly all actives have a fitted effect of over 80% in size
How it was run: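 In this qHTS, compounds acted on 25 nM unlinked Zika NS2B–NS3 in pH 8.0 Tris/Tween buffer. Cleavage of an AMC peptide ran 15 min at room temperature, to about 20% conversion.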

[12] = qHTS to identify inhibitors of the type 1 interferon - major histocompatibility complex class I in skeletal muscle: primary screen against the NCATS LOPAC collection (AID 1347405);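 further: lytic HiBiT luminescence reporting HLA-B protein level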
How it was run: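 Cells: C25cl48 human myoblasts, HiBiT-tagged HLA-B*08:01, stimulated with IFN-beta 4.0 ng/ml. Compounds are titrated 1:4.3 over 7 points from 46 uM final and incubated 24 hrs; endogenous MHC class I is quantified by HiBiT lytic luminescence.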

[13] = qHTS for inhibitors of adenylyl cyclases using a fission yeast platform: a pilot screen against the NCATS LOPAC library (AID 1347410)
How it was run: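 Inhibition of GNAS-stimulated AC9 activity in S. pombe was inferred from derepression of a PKA-repressed fbp1-GFP reporter, measured as cytometric fluorescence after 18 h at 30C with compounds at up to 57 µM.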

[14] = target: Single-stranded DNA cytosine deaminase (Homo sapiens) (UniProt Q9GZX7); experiment: Validation qHTS assay for inhibitors of Activation Induced Cytidine Deaminase (AID): AID signal (AID 1347429)
Sequence of Single-stranded DNA cytosine deaminase (Homo sapiens) (Q9GZX7 whole entry, looked up): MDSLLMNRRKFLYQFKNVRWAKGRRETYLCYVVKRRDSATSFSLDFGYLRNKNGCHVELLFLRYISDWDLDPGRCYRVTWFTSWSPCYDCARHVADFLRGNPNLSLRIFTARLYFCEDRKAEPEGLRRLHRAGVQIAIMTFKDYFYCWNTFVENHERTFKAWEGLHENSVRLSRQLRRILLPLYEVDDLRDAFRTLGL
How it was run: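 In this coupled qHTS, AID deaminates a FRET-labelled ssDNA substrate in the presence of UDG over 4 hr at room temperature. Compounds span up to 114 uM final.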

[15] = Primary qHTS for inhibitors of La Crosse Virus (LACV) - induced cell death in SH-SY5Y cells (AID 1508616);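 further: top concentration of the series differs between compounds; higher means more rescue of cells from virus-induced death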
How it was run: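 Readout was luminescence from ATPLite 1step added after a 6-day LACV infection (0.01 MOI) of SH-SY5Y cells that had received pin-transferred compound 24 hr after seeding.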

[16] = target: Calcium and integrin-binding protein 1 (Homo sapiens) (UniProt Q99828); experiment: Validation qHTS for Identification of Calcium Integrin Binding protein 1 (CIB1) Competitor (AID 1508618)
Sequence of Calcium and integrin-binding protein 1 (Homo sapiens) (Q99828 whole entry, looked up): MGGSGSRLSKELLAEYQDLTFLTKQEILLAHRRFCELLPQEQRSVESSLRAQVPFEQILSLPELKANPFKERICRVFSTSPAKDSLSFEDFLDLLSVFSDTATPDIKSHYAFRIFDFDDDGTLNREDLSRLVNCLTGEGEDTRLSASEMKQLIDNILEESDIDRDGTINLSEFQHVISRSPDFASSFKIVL
How it was run: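 Displacement of FITC-alphaIIb peptide (100 nM) from CIB1-GST (1 uM) is monitored by polarization in quantitative HTS format; buffer carries 5 mM CaCl2 and 125 mM NaCl at pH 7.4, incubations are at room temperature.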

[17] = Primary qHTS for small molecule stabilizers of the endoplasmic reticulum resident proteome: Secreted ER Calcium Modulated Protein (SERCaMP) assay (AID 1508630)
How it was run: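 GLuc-SERCaMP-expressing SH-SY5Y cells, pretreated 16 h with compound, are challenged with thapsigargin to empty ER calcium stores; after 4 h, coelenterazine is added directly to the medium and luminescence is imaged.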

[18] = target: Rap guanine nucleotide exchange factor 3 (Homo sapiens) (UniProt O95398); experiment: Confirmatory qHTS for agonist of cAMP-regulated guanine nucleotide exchange factor 3 (EPAC1) (AID 1645881);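 further: EPAC1 catalysed release of BODIPY-GDP from Rap1B seen as fluorescence loss; nearly all actives have a fitted effect of over 75% in size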
Sequence of Rap guanine nucleotide exchange factor 3 (Homo sapiens) (O95398 whole entry, looked up): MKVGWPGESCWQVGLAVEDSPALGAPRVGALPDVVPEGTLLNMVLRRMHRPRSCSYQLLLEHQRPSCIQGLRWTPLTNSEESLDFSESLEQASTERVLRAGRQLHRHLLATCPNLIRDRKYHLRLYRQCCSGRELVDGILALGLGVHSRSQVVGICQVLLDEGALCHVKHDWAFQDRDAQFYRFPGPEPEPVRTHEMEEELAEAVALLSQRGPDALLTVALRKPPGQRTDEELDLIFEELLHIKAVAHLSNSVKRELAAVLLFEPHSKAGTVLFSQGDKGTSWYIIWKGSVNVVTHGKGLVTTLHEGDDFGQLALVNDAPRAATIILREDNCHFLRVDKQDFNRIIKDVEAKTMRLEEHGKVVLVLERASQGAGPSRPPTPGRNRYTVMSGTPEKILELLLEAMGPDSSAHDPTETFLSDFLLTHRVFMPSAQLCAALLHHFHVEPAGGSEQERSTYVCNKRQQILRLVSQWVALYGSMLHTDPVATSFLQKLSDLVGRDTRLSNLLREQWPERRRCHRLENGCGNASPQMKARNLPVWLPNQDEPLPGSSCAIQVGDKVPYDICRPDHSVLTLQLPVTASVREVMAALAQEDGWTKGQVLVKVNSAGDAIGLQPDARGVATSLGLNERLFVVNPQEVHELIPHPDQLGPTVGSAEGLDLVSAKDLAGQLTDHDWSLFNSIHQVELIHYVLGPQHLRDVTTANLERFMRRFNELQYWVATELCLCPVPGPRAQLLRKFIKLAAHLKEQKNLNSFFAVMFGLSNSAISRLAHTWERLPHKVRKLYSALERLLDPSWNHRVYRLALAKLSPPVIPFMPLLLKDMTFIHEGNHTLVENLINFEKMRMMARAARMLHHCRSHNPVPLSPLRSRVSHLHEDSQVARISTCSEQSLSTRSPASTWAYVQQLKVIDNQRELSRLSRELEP

[19] = target: Rap guanine nucleotide exchange factor 4 (Homo sapiens) (UniProt Q8WZA2); experiment: Confirmatory qHTS for agonist of cAMP-regulated guanine nucleotide exchange factor 4 (EPAC2) (AID 1645884);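 further: nucleotide exchange releases bodipy-GDP from Rap1 and this lowers its fluorescence; nearly all actives have a fitted effect of over 65% in size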
Sequence of Rap guanine nucleotide exchange factor 4 (Homo sapiens) (Q8WZA2 whole entry, looked up): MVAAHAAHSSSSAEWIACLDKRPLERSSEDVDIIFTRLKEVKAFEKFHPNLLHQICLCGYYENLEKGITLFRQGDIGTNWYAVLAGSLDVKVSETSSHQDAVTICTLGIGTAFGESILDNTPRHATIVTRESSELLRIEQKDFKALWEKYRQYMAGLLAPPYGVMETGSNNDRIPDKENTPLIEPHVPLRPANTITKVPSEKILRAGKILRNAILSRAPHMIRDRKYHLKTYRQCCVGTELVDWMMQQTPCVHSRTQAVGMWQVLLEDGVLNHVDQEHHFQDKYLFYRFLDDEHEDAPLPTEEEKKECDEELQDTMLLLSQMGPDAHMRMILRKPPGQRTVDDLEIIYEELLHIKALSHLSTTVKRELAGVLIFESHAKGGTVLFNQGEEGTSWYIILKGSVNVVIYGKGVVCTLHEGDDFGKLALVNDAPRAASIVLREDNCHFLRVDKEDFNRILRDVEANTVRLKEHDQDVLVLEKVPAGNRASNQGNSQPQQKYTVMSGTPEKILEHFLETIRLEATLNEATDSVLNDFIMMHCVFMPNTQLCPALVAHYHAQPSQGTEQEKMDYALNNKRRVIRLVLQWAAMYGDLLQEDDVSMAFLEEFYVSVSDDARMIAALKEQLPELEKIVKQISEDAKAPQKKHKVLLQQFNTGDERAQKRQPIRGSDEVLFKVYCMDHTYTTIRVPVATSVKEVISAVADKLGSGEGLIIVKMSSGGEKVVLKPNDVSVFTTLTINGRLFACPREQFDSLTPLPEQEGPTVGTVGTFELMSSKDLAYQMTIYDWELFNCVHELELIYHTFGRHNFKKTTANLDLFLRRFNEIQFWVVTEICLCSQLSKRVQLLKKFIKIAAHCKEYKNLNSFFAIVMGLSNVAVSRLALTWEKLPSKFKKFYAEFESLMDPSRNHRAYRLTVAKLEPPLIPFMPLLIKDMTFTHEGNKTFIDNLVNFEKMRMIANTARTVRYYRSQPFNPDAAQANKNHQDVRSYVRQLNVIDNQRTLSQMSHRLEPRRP

[20] = target: Rap guanine nucleotide exchange factor 4 (Homo sapiens) (UniProt Q8WZA2); experiment: Confirmatory qHTS for antagonist of cAMP-regulated guanine nucleotide exchange factor 4 (EPAC2) (AID 1645885); further: nearly all actives have a fitted effect of over 25% in size
[21] = target: Metallo-beta-lactamase type 2 (Klebsiella pneumoniae) (UniProt C7C422); experiment: qHTS to identify inhibitors of the New Delhi Metallo-beta-lactamase (NDM): assay validation screen against the NCATS LOPAC Collection (AID 1794843);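 further: nitrocefin turnover by NDM-1 measured as 485 nm absorbance at plateau; series mostly up to about 38 µM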
Sequence of Metallo-beta-lactamase type 2 (Klebsiella pneumoniae) (C7C422 whole entry, looked up): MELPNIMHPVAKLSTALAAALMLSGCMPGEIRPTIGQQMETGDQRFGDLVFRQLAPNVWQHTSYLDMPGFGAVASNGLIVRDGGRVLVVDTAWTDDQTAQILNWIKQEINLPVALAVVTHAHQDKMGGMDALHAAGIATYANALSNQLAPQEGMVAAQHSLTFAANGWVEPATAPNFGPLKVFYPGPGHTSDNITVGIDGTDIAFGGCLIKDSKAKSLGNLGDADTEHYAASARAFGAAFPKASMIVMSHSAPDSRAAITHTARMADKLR
How it was run: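 Enzyme 2 nM final, 50 mM HEPES pH 7.0, 1 uM ZnSO4, 0.01% Tween20; cpds in DMSO, preincub w/ enzyme; + nitrocefin (50 uM stock); A485 at plateau; no-enzyme column as blank.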

[22] = target: Phospholipid hydroperoxide glutathione peroxidase GPX4 (Homo sapiens) (UniProt P36969); experiment: Primary qHTS Assay for Inhibitors of Recombinant Selenoprotein Glutathione Peroxidase 4 (GPX4) (AID 1845192); details: outcome: dose series up to 50 µM unless noted; further: series mostly up to about 50 µM; nearly all actives have a fitted effect of over 65% in size
Sequence of Phospholipid hydroperoxide glutathione peroxidase GPX4 (Homo sapiens) (P36969 whole entry, looked up): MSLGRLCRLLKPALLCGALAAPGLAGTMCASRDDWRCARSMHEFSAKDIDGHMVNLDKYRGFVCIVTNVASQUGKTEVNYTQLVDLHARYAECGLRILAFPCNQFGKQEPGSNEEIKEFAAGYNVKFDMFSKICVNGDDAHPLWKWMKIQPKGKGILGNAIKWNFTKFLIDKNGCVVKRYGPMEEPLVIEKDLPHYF
How it was run: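 NADPH consumption, followed by fluorescence at 340/450 nm between 0 and 15 min, reports GPX4 activity via coupled glutathione reductase (100 nM). Enzyme 200 nM was pre-exposed to compound 30 min; 0.5 mM cumene hydroperoxide and 1 mM GSH served as substrates.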

## N#C/C(=C\c1ccc(O)c(O)c1)C(=O)Nc1ccccc1
[1]
  outcome: inactive
[2]
  outcome: inactive
[3]
  outcome: inactive
[4]
  outcome: inactive
[5]
  outcome: inactive
[6]
  max response: 12.5%
[7]
  outcome: inactive
[8]
  Potency: inactive
[9]
  outcome: inactive
[10]
  Potency: 39.8 µM (active)
[11]
  Potency: 3.36 µM (active)
[12]
  Potency: inactive
[13]
  outcome: inactive
[14]
  Potency: inactive
[15]
  outcome: inactive
[16]
  outcome: inactive
[17]
  Potency: inactive
[18]
  outcome: inactive
[19]
  outcome: inactive
[20]
  Potency: inactive
[21]
  Potency: inactive
[22]
  Potency: inactive

Reference: PubChem BioAssay (NCATS)
